Assay results reported in PubChem BioAssay (NCATS).
Records with an inconclusive call do not appear. The source made the active and inactive calls. Unless noted, calls come from the whole dose curve.

Tests used:
[1] = target: Cytochrome P450 3A4 (Homo sapiens) (UniProt P08684); assay: qHTS Assay for Inhibitors and Substrates of Cytochrome P450 3A4 (AID 884; active = well fitted curve in the direction sought with a large enough effect; an effect the other way counts as inactive or inconclusive; note: series mostly up to about 57 µM; % is set by controls: 0 for no effect and ±100 for the full control effect; nearly all actives have a fitted effect of over 50% in size)
Cytochrome P450 3A4 (Homo sapiens), sequence (P08684 whole entry, looked up): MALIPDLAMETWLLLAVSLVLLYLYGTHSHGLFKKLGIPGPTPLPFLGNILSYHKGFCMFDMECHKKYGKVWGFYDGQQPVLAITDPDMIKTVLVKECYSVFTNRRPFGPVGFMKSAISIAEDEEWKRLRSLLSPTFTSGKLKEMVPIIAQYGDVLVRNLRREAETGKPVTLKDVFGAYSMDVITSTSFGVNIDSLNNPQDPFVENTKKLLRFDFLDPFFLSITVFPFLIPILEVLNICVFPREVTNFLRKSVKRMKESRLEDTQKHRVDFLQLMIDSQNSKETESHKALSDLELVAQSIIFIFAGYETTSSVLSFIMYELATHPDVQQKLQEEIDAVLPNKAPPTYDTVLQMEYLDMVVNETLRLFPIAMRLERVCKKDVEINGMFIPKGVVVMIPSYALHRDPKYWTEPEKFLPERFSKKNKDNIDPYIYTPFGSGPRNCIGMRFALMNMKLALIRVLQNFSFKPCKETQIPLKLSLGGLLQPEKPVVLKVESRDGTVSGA
Procedure, shortened: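 Luminescent readout of luciferin produced by CYP3A4 (20 nM) dealkylation of Luciferin-PPXE, 25 uM (its KM). NADPH-driven reaction ran 60 min at RT after 10 min compound preincubation; data scaled to 57 uM ketoconazole as 100% inhibition.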

[2] = target: DNA dC->dU-editing enzyme APOBEC-3G (Homo sapiens) (UniProt Q9HC16); assay: qHTS for inhibitors of Vif-A3G interactions: Validation (AID 588379; active = well fitted curve in the direction sought with a large enough effect; an effect the other way counts as inactive or inconclusive; note: 0% is about no effect)
DNA dC->dU-editing enzyme APOBEC-3G (Homo sapiens), sequence (Q9HC16 whole entry, looked up): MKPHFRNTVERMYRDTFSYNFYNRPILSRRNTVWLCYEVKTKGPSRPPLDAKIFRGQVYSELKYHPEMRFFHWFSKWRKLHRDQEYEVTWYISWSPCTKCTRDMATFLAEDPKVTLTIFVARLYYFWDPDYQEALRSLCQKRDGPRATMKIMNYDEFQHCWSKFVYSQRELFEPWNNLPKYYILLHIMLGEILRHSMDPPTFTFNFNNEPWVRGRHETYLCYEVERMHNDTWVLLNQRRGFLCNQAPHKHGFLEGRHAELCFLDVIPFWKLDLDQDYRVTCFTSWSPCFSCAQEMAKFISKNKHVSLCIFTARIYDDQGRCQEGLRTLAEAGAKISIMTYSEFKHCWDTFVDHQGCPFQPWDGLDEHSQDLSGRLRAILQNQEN
Procedure, shortened: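 Yellow fluorescence (Ex 488, Em 500-530) of Vif-coexpressing HeLa A3G-eYFP cells, scanned by Acumen cytometer, reports blocked A3G degradation. Cells plated at 700/well overnight at 37 deg C before compound addition, then a further overnight compound incubation at 37 deg C.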

[3] = target: Androgen receptor (Homo sapiens) (UniProt P10275); assay: qHTS assay for small molecule agonists of androgen receptor signaling (AID 588515; active = well fitted curve in the direction sought with a large enough effect in the signal ratio, with a control signal flat; the % refers to the signal ratio; note: % is set by controls: 0 for no effect and ±100 for the full control effect); settings: AR-UAS-bla HEK293, beta-lactamase ratio, agonist 16 h; activation: active compounds read high
Androgen receptor (Homo sapiens), sequence (P10275 whole entry, looked up): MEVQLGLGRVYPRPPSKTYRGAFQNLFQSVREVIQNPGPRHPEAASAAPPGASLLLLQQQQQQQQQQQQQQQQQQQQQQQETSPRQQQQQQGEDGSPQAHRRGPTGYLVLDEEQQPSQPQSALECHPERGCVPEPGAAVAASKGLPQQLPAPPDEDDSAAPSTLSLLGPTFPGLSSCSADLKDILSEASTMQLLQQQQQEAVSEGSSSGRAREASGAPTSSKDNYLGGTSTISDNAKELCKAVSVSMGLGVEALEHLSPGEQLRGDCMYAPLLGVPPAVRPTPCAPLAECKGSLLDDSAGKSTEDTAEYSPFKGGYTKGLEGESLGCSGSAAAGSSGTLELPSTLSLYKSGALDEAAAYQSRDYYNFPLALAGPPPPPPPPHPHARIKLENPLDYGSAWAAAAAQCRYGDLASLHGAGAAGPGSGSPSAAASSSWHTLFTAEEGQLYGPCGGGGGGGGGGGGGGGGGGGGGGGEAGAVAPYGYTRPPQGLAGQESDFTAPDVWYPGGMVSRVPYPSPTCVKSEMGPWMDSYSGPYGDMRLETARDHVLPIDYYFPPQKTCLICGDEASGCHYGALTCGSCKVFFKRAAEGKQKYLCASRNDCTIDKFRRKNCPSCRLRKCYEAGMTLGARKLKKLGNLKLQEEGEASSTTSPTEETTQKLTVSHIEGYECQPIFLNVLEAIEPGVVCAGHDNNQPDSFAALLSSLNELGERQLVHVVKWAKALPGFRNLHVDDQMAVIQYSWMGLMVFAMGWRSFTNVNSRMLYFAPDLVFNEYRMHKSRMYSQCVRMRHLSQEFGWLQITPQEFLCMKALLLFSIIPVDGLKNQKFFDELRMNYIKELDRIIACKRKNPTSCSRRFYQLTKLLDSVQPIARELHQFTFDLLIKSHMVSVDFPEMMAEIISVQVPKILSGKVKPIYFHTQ
Procedure, shortened: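 Stimulation of an AR-responsive β-lactamase reporter in GripTite HEK293 cells was measured after 16 h compound exposure at 37 °C, via CCF4 fluorescence after 2 h RT. EC50 from Hill fits, normalized to R1881 at 30 nM.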

[4] = target: Androgen receptor (Homo sapiens) (UniProt P10275); assay: qHTS assay for small molecule antagonists of androgen receptor signaling (AID 588516; active = well fitted curve in the direction sought with a large enough effect in the signal ratio, with a control signal flat, not every such curve was filed as active; the % refers to the signal ratio; note: % is set by controls: 0 for no effect and ±100 for the full control effect)
Procedure, shortened: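 Antagonist mode: inhibition of R1881-stimulated (10 nM final) bla reporter in GeneBLAzer AR HEK 293 cells, 16 h at 37C, compounds titrated. IC50 and efficacy from Hill-equation fits of 405/460–530 nm FRET ratios.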

[5] = target: Bile acid receptor (Homo sapiens) (UniProt Q96RI1); assay: qHTS assay for small molecule antagonists of farnesoid X receptor signaling (AID 588526); note: % is set by controls: 0 for no effect and ±100 for the full control effect
Bile acid receptor (Homo sapiens), sequence (Q96RI1 whole entry, looked up): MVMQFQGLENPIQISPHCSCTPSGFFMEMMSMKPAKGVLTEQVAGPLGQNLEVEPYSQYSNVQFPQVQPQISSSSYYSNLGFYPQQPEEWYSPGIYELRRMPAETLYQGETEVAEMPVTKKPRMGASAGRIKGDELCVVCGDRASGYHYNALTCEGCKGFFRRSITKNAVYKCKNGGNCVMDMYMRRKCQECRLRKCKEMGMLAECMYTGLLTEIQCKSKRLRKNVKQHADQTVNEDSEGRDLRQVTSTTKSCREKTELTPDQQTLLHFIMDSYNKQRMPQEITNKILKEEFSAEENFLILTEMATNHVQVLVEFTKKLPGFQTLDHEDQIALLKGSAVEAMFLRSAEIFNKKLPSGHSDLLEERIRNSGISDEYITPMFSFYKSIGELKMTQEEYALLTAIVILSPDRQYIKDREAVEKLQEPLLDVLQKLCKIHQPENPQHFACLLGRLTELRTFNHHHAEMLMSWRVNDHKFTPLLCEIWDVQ
Procedure, shortened: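 Antagonist mode: titrated compounds tested against chenodeoxycholic acid stimulation (normalized to 50 uM CDCA and DMSO) in GeneBLAzer HEK293T cells for 16 h. Beta-lactamase read by CCF4 fluorescence; IC50 from Hill fits.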

[6] = target: Glucocorticoid receptor (Homo sapiens) (UniProt P04150); assay: qHTS assay for small molecule antagonists of glucocorticoid receptor signaling (AID 588533; active = well fitted inhibition curve with a large enough effect in the signal ratio, with a control signal flat, not every such curve was filed as active; the % refers to the signal ratio;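 note: cells stimulated with 2 nM dexamethasone as agonist; % is set by controls: 0 for no effect and ±100 for the full control effect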)
Glucocorticoid receptor (Homo sapiens), sequence (P04150 whole entry, looked up): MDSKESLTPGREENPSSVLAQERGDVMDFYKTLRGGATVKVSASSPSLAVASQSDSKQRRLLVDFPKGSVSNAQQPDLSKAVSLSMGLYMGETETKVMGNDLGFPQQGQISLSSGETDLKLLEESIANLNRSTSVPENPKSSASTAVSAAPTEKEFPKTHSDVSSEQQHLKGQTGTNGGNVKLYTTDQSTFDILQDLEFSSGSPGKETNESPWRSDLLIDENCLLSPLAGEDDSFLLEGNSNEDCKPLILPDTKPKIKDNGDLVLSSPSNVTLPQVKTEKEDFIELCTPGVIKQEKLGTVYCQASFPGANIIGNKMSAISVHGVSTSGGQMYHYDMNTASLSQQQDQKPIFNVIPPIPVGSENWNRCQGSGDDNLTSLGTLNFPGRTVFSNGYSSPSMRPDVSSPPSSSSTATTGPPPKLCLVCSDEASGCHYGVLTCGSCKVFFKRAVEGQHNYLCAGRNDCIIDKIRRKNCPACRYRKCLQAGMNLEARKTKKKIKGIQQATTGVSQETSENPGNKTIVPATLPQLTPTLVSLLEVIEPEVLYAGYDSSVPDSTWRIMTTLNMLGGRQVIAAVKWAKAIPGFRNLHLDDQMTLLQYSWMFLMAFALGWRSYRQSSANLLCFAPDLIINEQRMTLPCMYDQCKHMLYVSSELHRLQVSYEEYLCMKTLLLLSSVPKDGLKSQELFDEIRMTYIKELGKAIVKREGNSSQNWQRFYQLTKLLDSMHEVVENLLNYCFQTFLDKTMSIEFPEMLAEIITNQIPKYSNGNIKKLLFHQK
Procedure, shortened: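 Antagonist-mode qHTS: compound titrations added to GRE-bla HeLa cells, then dexamethasone 2 nM final; 18 h, 37 C. CCF4 FRET fluorescence normalized to dexamethasone and DMSO; IC50 from Hill fit.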

[7] = target: Peroxisome proliferator-activated receptor delta (Homo sapiens) (UniProt Q03181); assay: qHTS assay for small molecule antagonists of peroxisome proliferator-activated receptor delta signaling (AID 588535; active = well fitted inhibition curve with a large enough effect in the signal ratio, with a control signal flat, not every such curve was filed as active; the % refers to the signal ratio)
Peroxisome proliferator-activated receptor delta (Homo sapiens), sequence (Q03181 whole entry, looked up): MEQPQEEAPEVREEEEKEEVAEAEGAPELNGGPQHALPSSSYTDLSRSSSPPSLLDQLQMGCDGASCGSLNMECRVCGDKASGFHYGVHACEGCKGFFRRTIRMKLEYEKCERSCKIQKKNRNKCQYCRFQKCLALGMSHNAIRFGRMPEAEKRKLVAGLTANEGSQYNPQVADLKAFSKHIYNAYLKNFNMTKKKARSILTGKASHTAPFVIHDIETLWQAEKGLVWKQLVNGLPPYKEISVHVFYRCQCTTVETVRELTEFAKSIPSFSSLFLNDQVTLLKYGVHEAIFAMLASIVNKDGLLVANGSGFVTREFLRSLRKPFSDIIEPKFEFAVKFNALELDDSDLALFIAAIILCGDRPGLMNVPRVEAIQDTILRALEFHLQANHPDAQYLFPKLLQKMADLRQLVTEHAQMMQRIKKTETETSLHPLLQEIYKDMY
Procedure, shortened: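 Beta-lactamase reporter read-out (405 nm excitation, 460/530 nm emission) after CCF4 loading for 2 hrs at RT. HEK293T PPAR-delta-UAS-bla cells, 2% charcoal/dextran FBS, compounds for 18 hrs at 37 C. Hill fit gave IC50 and efficacy.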

[8] = target: Peroxisome proliferator-activated receptor gamma (Homo sapiens) (UniProt P37231); assay: qHTS assay for small molecule antagonists of peroxisome proliferator-activated receptor gamma signaling (AID 588537; active = well fitted inhibition curve with a large enough effect in the signal ratio, with a control signal flat, not every such curve was filed as active; the % refers to the signal ratio;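 note: reporter cells co-stimulated with 50 nM rosiglitazone agonist during compound treatment; % of control where 0% means no effect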)
Peroxisome proliferator-activated receptor gamma (Homo sapiens), sequence (P37231 whole entry, looked up): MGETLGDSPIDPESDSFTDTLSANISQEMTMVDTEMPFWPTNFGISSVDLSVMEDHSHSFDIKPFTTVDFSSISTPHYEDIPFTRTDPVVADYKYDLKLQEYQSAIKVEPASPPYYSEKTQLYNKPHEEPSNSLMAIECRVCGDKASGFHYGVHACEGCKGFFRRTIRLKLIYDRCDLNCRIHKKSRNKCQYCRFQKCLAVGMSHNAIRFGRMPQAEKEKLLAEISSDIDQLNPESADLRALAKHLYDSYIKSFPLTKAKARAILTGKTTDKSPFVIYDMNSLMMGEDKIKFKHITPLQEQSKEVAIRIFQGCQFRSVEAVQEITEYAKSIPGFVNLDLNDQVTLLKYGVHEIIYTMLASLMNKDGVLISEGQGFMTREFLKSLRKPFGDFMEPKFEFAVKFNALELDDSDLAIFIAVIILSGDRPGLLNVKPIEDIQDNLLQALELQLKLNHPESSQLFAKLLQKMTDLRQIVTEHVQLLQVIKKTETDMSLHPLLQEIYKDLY
Procedure, shortened: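 Read-out: CCF4 fluorescence (ex 405, em 460/530 nm) after 2 h at RT. Cells were HEK293 carrying a UAS-bla reporter and treated 16 h at 37 C with compound plus rosiglitazone (50 nM final). Normalized to rosiglitazone and DMSO.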

[9] = qHTS assay for small molecule agonists of the antioxidant response element (ARE) signaling pathway (AID 651741; active = well fitted activation curve with a large enough effect in the signal ratio; the % refers to the signal ratio; note: potency is the fitted concentration of half-maximal effect; for activation: % of control where 0% means no effect)
Procedure, shortened: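 HepG2 ARE-bla reporter cells, 2,000/well; 5 h settle at 37 C/5% CO2; compound pin transfer (23 nL, DMSO); 16 h at 37 C; LiveBLAzer B/G FRET substrate, 2 h RT; fluorescence intensity read.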

[10] = qHTS assay for small molecule activators of the p53 signaling pathway (AID 651743; active = well fitted activation curve with a large enough effect in the signal ratio, not every such curve was filed as active; the % refers to the signal ratio; note: series mostly up to about 92 µM; % of control where 0% means no effect); settings: HCT-116 p53RE-bla, beta-lactamase FRET ratio, 16 h; activation: active compounds read high
Procedure, shortened: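 Reporter: beta-lactamase driven by p53 response elements, stably integrated in HCT-116 cells. Cells seeded at 4,000/well, 5 h preincubation, compound (DMSO) 16 h at 37 C; B/G FRET substrate 2 h RT; fluorescence intensity read.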

[11] = qHTS assay for small molecule agonists of the antioxidant response element (ARE) signaling pathway measured by Nrf2-dependant transcriptional activity (AID 720636; active = well fitted curve in the direction sought with a large enough effect in the repeat runs; an effect the other way counts as inactive or inconclusive; note: % of control where 0% means no effect)
Procedure, shortened: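 ARE-luc HepG2 cells carrying an Nrf2-responsive luciferase reporter, in medium with 1% dialyzed FBS, exposed to compound for 16 hr at 37 C, 5% CO2. Luminescence read 30 min after ONE-Glo addition.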

[12] = target: Vitamin D3 receptor (Homo sapiens) (UniProt P11473); assay: qHTS assay for small molecule agonists of vitamin D receptor signaling (AID 588543);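 note: 0% = DMSO basal and 100% = reference agonist control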
Vitamin D3 receptor (Homo sapiens), sequence (P11473 whole entry, looked up): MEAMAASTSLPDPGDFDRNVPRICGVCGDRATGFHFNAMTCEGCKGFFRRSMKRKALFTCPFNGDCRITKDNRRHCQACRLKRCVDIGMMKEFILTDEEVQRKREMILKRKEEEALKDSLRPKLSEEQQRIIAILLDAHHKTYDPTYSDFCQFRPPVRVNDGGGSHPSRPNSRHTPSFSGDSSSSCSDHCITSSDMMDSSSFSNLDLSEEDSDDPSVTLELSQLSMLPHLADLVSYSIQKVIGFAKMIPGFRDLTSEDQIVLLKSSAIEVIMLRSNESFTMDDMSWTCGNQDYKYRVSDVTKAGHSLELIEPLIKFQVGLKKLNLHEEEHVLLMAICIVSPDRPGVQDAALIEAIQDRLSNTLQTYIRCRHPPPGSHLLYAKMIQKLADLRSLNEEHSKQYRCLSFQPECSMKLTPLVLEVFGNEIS
Procedure, shortened: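 Agonist-mode beta-lactamase reporter: HEK293T VDR-UAS-bla cells in charcoal-stripped 2% FBS, compound series 16 h 37 C, CCF4 2 h RT. EC50 from Hill fit, scaled against DMSO and 50 nM calcitriol control.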

[13] = target: Cytochrome P450 3A4 (Homo sapiens) (UniProt P08684); assay: qHTS Assay for Activators of Cytochrome P450 3A4 (AID 885; active = well fitted curve in the direction sought with a large enough effect; an effect the other way counts as inactive or inconclusive; note: nearly all actives have a fitted effect of over 65% in size)
Procedure, shortened: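 Human CYP3A4 dealkylates Luciferin-PPXE to luciferin, which luciferase detection converts to light. Substrate was at its KM (25uM), buffer 200mM KPO4, reaction 60 min at RT.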

OC1CCC2Cc3ccccc3N=C12 (stereo not drawn)
inactive: Potency [1] | Potency [2]

Cc1ccc(C(=O)c2ccccc2)cc1
inactive: activation [3] 1.33% | outcome [4] | Potency [5] | Potency [6] | Potency [7] | Potency [8] | Potency [9] | activation [10] 3.79%

CCC/C(=N\OCC)C1=C(O)CC(O)(CC(C)S(=O)(=O)CC)CC1=O (stereo not drawn)
inactive: activation [3] -4% | outcome [4] | Potency [5] | Potency [6] | Potency [7] | Potency [8] | activation [10] -2.69% | Potency [11]
active: Potency [9] 54.5 µM

CCCCCCCCCc1ccccc1
inactive: activation [3] 1.05% | outcome [4] | Potency [5] | Potency [6] | Potency [7] | Potency [8] | activation [10] -0.95%

C=Cc1ccc(P(c2ccccc2)c2ccccc2)cc1
inactive: activation [3] 8.38% | outcome [4] | Potency [5] | Potency [6] | Potency [7] | Potency [8] | Potency [9] | Potency [11]

COC(=O)c1cccc(C)c1S(=O)(=O)NC(=O)Nc1nc(OCC(F)(F)F)nc(N(C)C)n1
inactive: activation [3] 3.18% | outcome [4] | Potency [5] | Potency [6] | Potency [7] | Potency [8] | outcome [12] | Potency [9] | Potency [11]

O=c1[nH]c(=O)c2[nH]cnc2[nH]1
inactive: activation [3] 2.45% | outcome [4] | Potency [6] | Potency [7] | Potency [8] | outcome [12] | Potency [9] | activation [10] 4.14% | Potency [11]

COC(=O)c1c(Cl)nn(C)c1S(=O)(=O)NC(=O)Nc1nc(OC)cc(OC)n1
inactive: activation [3] 5.65% | outcome [4] | Potency [5] | Potency [6] | Potency [7] | Potency [8] | activation [10] -0.555% | Potency [11]

O=C(O)c1ccc2c(c1)C(=O)OC2=O
inactive: activation [3] 5.43% | outcome [4] | Potency [5] | outcome [12] | activation [10] -0.551% | Potency [11]

NN(c1ccccc1)c1ccccc1
inactive: activation [3] 8.8% | outcome [4] | Potency [5] | Potency [7] | Potency [8] | activation [10] -3.49%

CC(C)(C)C(O)/C(=C\c1ccc(Cl)cc1)n1cncn1 (stereo not drawn)
inactive: activation [3] -3.93% | outcome [4] | Potency [5] | Potency [6] | Potency [7] | Potency [8] | outcome [12] | activation [10] -2.96% | Potency [11]

CC(=O)c1c(O)c(C)c(O)c2c1OC1=CC(=O)C(C(C)=O)C(=O)[C@@]12C (stereo partly drawn)
inactive: Potency [13] | Potency [2]

CCCCCCCCCCCCCCN
inactive: activation [3] 2.33% | outcome [4] | Potency [5] | Potency [6] | Potency [8] | outcome [12] | Potency [9] | activation [10] 2.13%

CCCCC(CC)C(=O)OCCOCCOCCOC(=O)C(CC)CCCC (stereo not drawn)
inactive: activation [3] 6.77% | outcome [4] | Potency [6] | Potency [7] | Potency [8] | outcome [12] | Potency [9] | activation [10] 0.679% | Potency [11]

CCCCCCCCCCCCCCCCCCN
inactive: activation [3] -9.22% | outcome [4] | Potency [5] | Potency [6] | Potency [7] | activation [10] -1.5% | Potency [11]

CC(=O)N(CCN(C(C)=O)C(C)=O)C(C)=O
inactive: activation [3] 11.2% | outcome [4] | Potency [5] | outcome [12] | Potency [9] | activation [10] 0.892%

CCc1cccc(C)c1N(C(=O)CS(=O)(=O)O)[C@@H](C)COC
inactive: activation [3] -2.5% | outcome [4] | Potency [5] | Potency [6] | Potency [7] | Potency [8] | outcome [12] | Potency [9] | activation [10] 3.16% | Potency [11]

CCCCCCCC[Si](Cl)(Cl)Cl
inactive: activation [3] 3.85% | outcome [4] | Potency [5] | Potency [6] | Potency [7] | Potency [8] | activation [10] 0.514% | Potency [11]

CS/C(=N\O)C(=O)N(C)C
inactive: activation [3] 11.7% | outcome [4] | Potency [5] | Potency [6] | Potency [8] | outcome [12] | Potency [9] | activation [10] -0.3% | Potency [11]

CNc1nc(=O)n(C2CCCCC2)c(=O)n1C
inactive: activation [3] -4.83% | outcome [4] | Potency [5] | Potency [6] | Potency [7] | Potency [8] | outcome [12] | Potency [9]

Nc1cc(Cl)nc(C(=O)O)c1Cl
inactive: activation [3] 6.83% | outcome [4] | Potency [5] | Potency [7] | Potency [8] | outcome [12] | Potency [9] | Potency [11]

COC(=O)c1ccccc1S(=O)(=O)NC(=O)Nc1nc(OC(F)F)cc(OC(F)F)n1
inactive: activation [3] -5.06% | outcome [4] | Potency [5] | Potency [7] | Potency [8] | outcome [12] | Potency [9] | activation [10] -4.45% | Potency [11]

COc1ccc(-c2coc3ccc(OC4OC(COC(C)=O)C(OC(C)=O)C(OC(C)=O)C4OC(C)=O)cc3c2=O)cc1 (stereo not drawn)
inactive: Potency [13] | Potency [2]

C=C(C)C(=O)OCCCCCCCCCCCCCCCC
inactive: activation [3] 10.8% | outcome [4] | Potency [5] | Potency [6] | Potency [7] | Potency [8] | Potency [9] | activation [10] -3.74%

CCCC/C=C\CCCCCCCCO
inactive: activation [3] 1.62% | outcome [4] | Potency [5] | Potency [8] | outcome [12] | Potency [9] | activation [10] 0.706% | Potency [11]
